In PubChem BioAssay (NCATS):
Values joined by “and” are separate entries in the source; they are usually repeats but may differ in a detail not shown here. Identical values can stand only once. Results filed as inconclusive are left out. Some structures have more than one record in an assay (separate samples or runs), and their calls can disagree. Active and inactive are the calls of the source. Unless noted, calls come from the whole dose curve; as a rule, active = well fitted curve in the direction sought with a large enough effect; inconclusive = small, poorly fitted or top-dose-only effect, or another doubt; inactive = no such curve, though single readings can be large; an effect the other way counts as inactive or inconclusive.

Columns and labels:
[1] = P-glycoprotein substrates identified in KB-8-5-11 adenocarcinoma cell line, qHTS therapeutic library screen (AID 1346987); note: nearly all actives have a fitted effect of over 65% in size; note: potency is the fitted concentration of half-maximal effect
Summary of the method: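 Luminescence from CellTiter-Glo, read 5 min after addition, quantified survival of KB-8-5-11 (P-gp-overexpressing) cells exposed to compounds for 72 h. AC50 was derived from concentration-response curves.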

[2] = NS1 protein of Zika virus - qHTS assay to identify small molecule inhibitors in human HEK 293 cells (AID 1347053); note: nearly all actives have a fitted effect of over 55% in size; note: potency is the fitted concentration of half-maximal effect
Summary of the method: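 TR-FRET signal from two anti-ZIKV NS1 antibodies quantified NS1 in HEK 293 cells 24 h after MR766 infection at MOI = 0.5; compounds were added 1 h before virus. Uninfected cells and infected cells defined the NS1 normalization range.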

[3] = qHTS of pediatric cancer cell lines to identify multiple opportunities for drug repurposing: Primary screen for TC32 cells (AID 1347089); note: nearly all actives have a fitted effect of over 60% in size; note: potency is the fitted concentration of half-maximal effect
Summary of the method: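 Luminescent ATP read-out (CellTiter-Glo) of metabolically active TC32 cells after 48 h exposure. Concentration-response curves came from 11-point (MIPE, 0.78 nM–46 µM) or 8-point (NPC, 0.59 nM–46 µM) primary titrations; follow-up used 11 points.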

[4] = qHTS of pediatric cancer cell lines to identify multiple opportunities for drug repurposing: Primary screen for SJ-GBM2 cells (AID 1347091); note: potency is the fitted concentration of half-maximal effect
Summary of the method: (§1)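 Cell viability, CellTiter-Glo luminescence; 500-1,000 cells/well, 8- or 11-point titration, 48 h compound exposure at 37 degrees C, 5% CO2. Controls: DMSO neutral, bortezomib 2.3 µM final as positive.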

[5] = qHTS of pediatric cancer cell lines to identify multiple opportunities for drug repurposing: Primary screen for SK-N-MC cells (AID 1347093); note: potency is the fitted concentration of half-maximal effect
Summary of the method: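 Metabolically active cells were quantified by ATP-dependent luminescence (CellTiter-Glo, 15 min at room temperature) following 48 h treatment. Cells had been plated at 500-1,000 per well and settled for 5 h beforehand.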

[6] = qHTS of pediatric cancer cell lines to identify multiple opportunities for drug repurposing: Primary screen for DAOY cells (AID 1347090); note: nearly all actives have a fitted effect of over 55% in size; note: potency is the fitted concentration of half-maximal effect
Summary of the method: as §1

[7] = qHTS of pediatric cancer cell lines to identify multiple opportunities for drug repurposing: Primary screen for A673 cells (AID 1347092); note: nearly all actives have a fitted effect of over 45% in size; note: potency is the fitted concentration of half-maximal effect
Summary of the method: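 Cell viability of A673 measured by CellTiter-Glo ATP luminescence after 48 hours compound exposure. Dilution series spanned 0.78 nM to 46 µM (MIPE, 11-point) or 0.59 nM to 46 µM (NPC, 8-point); bortezomib 2.3 uM positive control.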

[8] = qHTS of pediatric cancer cell lines to identify multiple opportunities for drug repurposing: Primary screen for BT-37 cells (AID 1347094); note: potency is the fitted concentration of half-maximal effect
Summary of the method: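 Plated cells (500-1,000 per well, growth media) were allowed to settle for 5 hours, treated with compound dilutions for 48 hours, then lysed with CellTiter-Glo for 15 min at room temperature before luminescence reading.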

[9] = P-glycoprotein substrates identified in KB-3-1 adenocarcinoma cell line, qHTS therapeutic library screen (AID 1346986);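 note: potency is the fitted concentration of half-maximal effect; potency is for cytotoxicity meaning loss of cell viability; nearly all actives have a fitted effect of over 60% in size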
Summary of the method: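 Viability read by CellTiter-Glo after 72 h compound exposure in dose-response of KB-3-1 and KB-8-5-11 (P-gp-high) cells. Hits needed AC50 < 10 uM, >50% maximum response and curve class -1.1 to -2.4. Cherry-picks retested ± tariquidar, including pcDNA/MDR-19 HEK-293 pair.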

[10] = Natriuretic polypeptide receptor (hNpr1) antagonism - Pilot counterscreen GloSensor control cell line (AID 1347045; calls by dose curve; note: series mostly up to about 38 µM)
Summary of the method: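 Cells were first seeded and incubated overnight at 37C, then loaded with 2% GloSensor substrate for 2 h. Compounds were added for 30 min at room temperature, followed by a baseline read, 50 uM SNP and a final read after 20 min.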

[11] = molecular target: Atrial natriuretic peptide receptor 1 (Homo sapiens) (UniProt P16066); assay: Natriuretic polypeptide receptor (hNpr1) antagonism - Pilot screen (AID 1347049; calls by dose curve;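 note: HEK293 cells with hNpr1 and GloSensor cGMP luciferase stimulated by 0.1 nM hNppA; agonist-evoked cGMP luminescence read 20 min after hNppA addition; potency is the fitted concentration of half-maximal effect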)
Summary of the method: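 Receptor antagonism read as cGMP-dependent luminescence in hNpr1/pGS-40F HEK293 cells: pre-read after 30 min compound exposure, post-read 20 min after hNppA agonist at 0.1 nM final, all at room temperature, protected from light; A-71915 titration as control.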

[12] = molecular target: T1, Tyrosine-protein phosphatase non-receptor type substrate 1 (Homo sapiens) + Leukocyte surface antigen CD47 (Homo sapiens) (UniProt P78324+Q08722); assay: CD47-SIRPalpha protein protein interaction - LANCE assay qHTS validation (AID 1347057; active = well fitted curve in the direction sought with a large enough effect in the signal ratio, with a control signal flat, not every such curve was filed as active; the % refers to the signal ratio; note: series mostly up to about 38 µM)
Summary of the method: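 Inhibition of soluble CD47/SIRPalpha ectodomain association by titrated compounds, measured as 665/615 nm time-resolved FRET ratio after sequential 30 min room-temperature incubations.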

[13] = molecular target: T1, Tyrosine-protein phosphatase non-receptor type substrate 1 (Homo sapiens) + Leukocyte surface antigen CD47 (Homo sapiens); assay: CD47-SIRPalpha protein protein interaction - HTRF assay qHTS validation (AID 1347058; active = well fitted curve in the direction sought with a large enough effect in the signal ratio, not every such curve was filed as active; the % refers to the signal ratio; note: series mostly up to about 38 µM)
Summary of the method: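 Soluble extracellular domains (6His-CD47, Avi-tag-biotinylated SIRPalpha) in PBS pH 7.4 with 0.05% IGEPAL CA-630. Compounds were preincubated 30 min at RT with CD47 and anti-His-Eu, then SIRPalpha and SAV-XL665 were added. TR-FRET 665/615 ratio.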

[14] = molecular target: T1, Tyrosine-protein phosphatase non-receptor type substrate 1 (Homo sapiens) + Leukocyte surface antigen CD47 (Homo sapiens); assay: CD47-SIRPalpha protein protein interaction - Alpha assay qHTS validation (AID 1347059);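 note: bead proximity luminescence from CD47 binding SIRPalpha after compound preincubation with SIRPalpha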
Summary of the method: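 AlphaScreen signal between CD47-His (12.5 nM) and biotin-SIRPalpha (25 nM) soluble extracellular domains, bead-captured via Ni-NTA and streptavidin. Compounds, in 7-point titrations, met SIRPalpha 30 min before CD47; PBS pH 7.4 with 0.05% IGEPAL.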

[15] = molecular target: Parathyroid hormone/parathyroid hormone-related peptide receptor (Homo sapiens) (UniProt Q03431); assay: qHTS for PTHR1 Agonists: Optimization Screen against the NCGC LOPAC library (AID 1347079);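 note: GloSensor cAMP luminescence in HEK-293 GP2 cells expressing human PTHR1 with IBMX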
Summary of the method: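 HEK-293 GP2 cells, PTHR1 + GloSensor cAMP; 3000 cells/well, o/n. Luciferin + IBMX 0.5mM each (stock), 1 hr 37C. Cpd titration, 1 hr 37C. Lum after 15 min RT. Ctrl M-PTH(1-15) top 10uM.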

Measured: Potency

T1 sequence (P78324 whole entry, looked up, the tested form may be a part): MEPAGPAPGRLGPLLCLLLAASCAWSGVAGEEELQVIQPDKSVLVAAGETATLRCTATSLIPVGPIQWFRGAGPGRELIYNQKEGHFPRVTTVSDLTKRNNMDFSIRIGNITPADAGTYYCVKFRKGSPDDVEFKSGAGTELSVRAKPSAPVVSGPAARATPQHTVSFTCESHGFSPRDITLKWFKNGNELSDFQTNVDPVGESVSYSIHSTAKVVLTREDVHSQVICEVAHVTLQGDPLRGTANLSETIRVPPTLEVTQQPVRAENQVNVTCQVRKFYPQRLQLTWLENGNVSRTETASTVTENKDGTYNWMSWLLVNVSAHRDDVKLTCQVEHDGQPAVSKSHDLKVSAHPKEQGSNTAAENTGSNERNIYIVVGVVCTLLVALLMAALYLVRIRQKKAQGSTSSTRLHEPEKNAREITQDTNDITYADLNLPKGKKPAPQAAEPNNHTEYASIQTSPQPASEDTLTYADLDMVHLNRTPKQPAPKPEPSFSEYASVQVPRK
T1 sequence (Q08722 whole entry, looked up, the tested form may be a part): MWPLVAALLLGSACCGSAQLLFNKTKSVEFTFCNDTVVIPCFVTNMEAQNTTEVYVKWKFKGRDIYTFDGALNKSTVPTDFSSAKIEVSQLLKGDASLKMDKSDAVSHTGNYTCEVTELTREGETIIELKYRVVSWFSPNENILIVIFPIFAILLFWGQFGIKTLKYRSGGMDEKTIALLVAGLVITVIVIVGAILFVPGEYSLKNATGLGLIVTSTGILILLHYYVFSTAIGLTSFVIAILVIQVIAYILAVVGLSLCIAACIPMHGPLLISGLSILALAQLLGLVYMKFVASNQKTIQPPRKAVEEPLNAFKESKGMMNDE
Parathyroid hormone/parathyroid hormone-related peptide receptor (Homo sapiens), sequence (Q03431 whole entry, looked up): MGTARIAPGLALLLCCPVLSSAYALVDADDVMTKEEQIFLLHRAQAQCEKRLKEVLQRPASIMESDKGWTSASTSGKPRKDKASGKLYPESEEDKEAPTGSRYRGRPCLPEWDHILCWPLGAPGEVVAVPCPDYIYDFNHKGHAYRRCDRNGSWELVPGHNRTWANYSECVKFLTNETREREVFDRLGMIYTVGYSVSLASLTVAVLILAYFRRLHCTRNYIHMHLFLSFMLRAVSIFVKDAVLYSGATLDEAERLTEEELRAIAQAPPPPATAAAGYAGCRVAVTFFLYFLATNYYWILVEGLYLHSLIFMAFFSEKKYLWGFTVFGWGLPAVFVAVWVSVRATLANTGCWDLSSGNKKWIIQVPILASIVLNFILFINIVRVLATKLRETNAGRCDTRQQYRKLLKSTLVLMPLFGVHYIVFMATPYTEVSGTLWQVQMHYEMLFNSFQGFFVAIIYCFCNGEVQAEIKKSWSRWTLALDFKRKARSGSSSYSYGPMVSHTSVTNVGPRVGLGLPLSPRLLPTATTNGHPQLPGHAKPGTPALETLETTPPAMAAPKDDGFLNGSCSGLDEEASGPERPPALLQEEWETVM
Atrial natriuretic peptide receptor 1 (Homo sapiens), sequence (P16066 whole entry, looked up): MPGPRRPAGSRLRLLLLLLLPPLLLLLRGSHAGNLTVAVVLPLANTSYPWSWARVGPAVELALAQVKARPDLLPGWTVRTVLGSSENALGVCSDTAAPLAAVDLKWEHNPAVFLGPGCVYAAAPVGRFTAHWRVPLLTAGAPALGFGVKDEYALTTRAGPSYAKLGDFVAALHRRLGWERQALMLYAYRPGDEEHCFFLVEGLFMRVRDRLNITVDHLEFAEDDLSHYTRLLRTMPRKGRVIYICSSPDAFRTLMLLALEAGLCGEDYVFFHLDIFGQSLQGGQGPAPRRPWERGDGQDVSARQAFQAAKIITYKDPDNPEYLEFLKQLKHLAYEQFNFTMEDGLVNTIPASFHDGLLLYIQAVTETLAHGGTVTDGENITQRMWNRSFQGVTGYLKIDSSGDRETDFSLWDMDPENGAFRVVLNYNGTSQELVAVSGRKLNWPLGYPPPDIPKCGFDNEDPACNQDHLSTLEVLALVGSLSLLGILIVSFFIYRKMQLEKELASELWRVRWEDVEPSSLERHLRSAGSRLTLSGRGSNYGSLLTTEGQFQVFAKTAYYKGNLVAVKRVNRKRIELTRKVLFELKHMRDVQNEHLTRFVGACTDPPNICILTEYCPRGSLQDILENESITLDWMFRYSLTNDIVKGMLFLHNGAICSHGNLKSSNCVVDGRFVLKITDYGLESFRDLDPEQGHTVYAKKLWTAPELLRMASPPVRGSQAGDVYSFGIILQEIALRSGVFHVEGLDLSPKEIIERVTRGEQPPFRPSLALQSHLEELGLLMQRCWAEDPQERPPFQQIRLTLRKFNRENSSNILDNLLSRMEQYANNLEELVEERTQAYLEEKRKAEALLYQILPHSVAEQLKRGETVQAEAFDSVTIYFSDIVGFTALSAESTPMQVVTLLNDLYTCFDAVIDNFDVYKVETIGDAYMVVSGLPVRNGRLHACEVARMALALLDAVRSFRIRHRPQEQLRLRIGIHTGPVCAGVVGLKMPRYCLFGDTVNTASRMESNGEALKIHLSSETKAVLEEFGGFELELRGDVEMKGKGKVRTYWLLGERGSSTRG

CC(C)c1noc(N2CCC(COc3ccc(-c4ccc(S(C)(=O)=O)cc4)nc3)CC2)n1
inactive: [1] | [2] | [3] | [4] | [5]

CC1COC2(CCN(c3nc(=O)c4cc(C(F)(F)F)cc([N+](=O)[O-])c4s3)CC2)O1 (centres undefined)
inactive: [1] | [2] | [3] | [6] | [4] | [7] | [5] | [8]

CC1(C)CC(=O)c2c(C(F)(F)F)nn(-c3ccc(C(N)=O)c(NC4CCC(OC(=O)CN)CC4)c3)c2C1 (centres undefined)
inactive: [2]
active: [1] 662 nM and 820 nM | [3] 0.739 µM | [4] 0.332 µM | [7] 0.235 µM | [5] 0.166 µM

O=C(O)CO.[NH2-].[NH2-].[Pt+2]
inactive: [1] | [2] | [3] | [7] | [5] | [8]

CC=CC1=C(C(=O)O)N2C(=O)[C@H](NC(=O)[C@H](N)c3ccc(O)cc3)[C@@H]2SC1
active: [7] 0.935 µM | [5] 23.5 µM
inactive: [1] | [2] | [3] | [6] | [4]

COc1ccc(C(=O)CC2(O)C(=O)Nc3c(Cl)ccc(Cl)c32)cc1 (centres undefined)
active: [1] 2.64 µM and 1.16 µM | [2] 1.05 µM | [3] 7.39 µM | [6] 3.72 µM | [7] 2.35 µM | [5] 1.18 µM

O=C(Nc1nc2cccc(-c3ccc(CN4CCS(=O)(=O)CC4)cc3)n2n1)C1CC1
inactive: [2]
active: [9] 20.6 µM | [4] 18.7 µM | [7] 11.8 µM | [5] 5.26 µM | [8] 19.3 µM

Cc1nc(N)ncc1-c1nc(N2CCOCC2)c2sc(C(C)(C)O)cc2n1
active: [9] 1.03 µM | [6] 0.935 µM | [4] 1.05 µM | [7] 1.18 µM | [5] 0.0469 µM | [8] 6.11 µM

COc1ccc2c(OCc3nnc4ccc(-c5ccccc5)nn34)ccnc2c1
inactive: [1] | [2] | [3] | [6] | [7] | [5] | [8]

OCCCNc1cc(-c2ccnc(Nc3cccc(Cl)c3)n2)ccn1
active: [1] 83.3 nM and 146 nM | [2] 0.418 µM | [3] 0.37 µM | [6] 0.187 µM | [4] 0.0833 µM | [7] 0.0469 µM | [5] 0.105 µM | [8] 0.243 µM

COc1ccc(-n2nc(C(N)=O)c3c2C(=O)N(c2ccc(N4CCCCC4=O)cc2)CC3)cc1
active: [7] 9.35 µM | [8] 12.2 µM
inactive: [1] | [2] | [3] | [6] | [4] | [5]

COc1ccc(F)c(F)c1C(=O)c1cnc(NC2CCN(S(C)(=O)=O)CC2)nc1N
active: [1] 3.72 µM and 4.11 µM | [2] 14.8 µM | [3] 5.87 µM | [6] 3.72 µM | [7] 1.48 µM | [5] 1.87 µM | [8] 3.43 µM

CC(C)CC(=O)Nc1n[nH]c2c1CN(C(=O)C1CCN(C)CC1)C2(C)C
active: [2] 26.4 µM | [3] 5.87 µM | [6] 11.8 µM | [4] 1.48 µM | [7] 0.187 µM | [5] 0.0526 µM | [8] 0.485 µM
inactive: [1]

OCc1ccc(-c2ccc(-c3ccc(CO)s3)o2)s1
inactive and 3.17 µM (active): [1]
active: [7] 0.148 µM
inactive: [2] | [3] | [8]

COc1cc(C(=O)NS(=O)(=O)c2ccccc2C)ccc1Cc1cn(C)c2ccc(NC(=O)OC3CCCC3)cc12
active: [6] 29.6 µM | [7] 14.8 µM | [5] 8.33 µM
inactive: [1] | [2] | [3]

O=c1c2ccccc2nc2n1CCc1c-2[nH]c2ccccc12
active: [11] 1.51 µM
not listed: [4] | [8] | [9]
inactive: all other assays above

CN[C@H]1CCc2cc(OC)c(OC)c(OC)c2-c2ccc(OC)c(=O)cc21
active: [1] 18.7 nM and 1.16 µM | [2] 0.0083 µM | [3] 0.037 µM | [6] 0.0037 µM | [4] 0.001 µM | [7] 0.0012 µM | [5] 0.0026 µM | [8] 0.0061 µM
